Results taken from the supplement of paper PMC7380943.

System: CLZ3 (HCA2 human fibroblast dual HR-NHEJ reporter)
Experiment: NHEJ repair efficiency (GFP+ cells) relative to control (log10 fold); higher = more non-homologous end joining
Settings: 5 µM; doxycycline 0.5 ug/mL
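Note: compound given one day ahead of doxycycline, which switches on I-SceI endonuclease to cut the chromosomally integrated reporter and create DSBs.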

Compound	NHEJ repair efficiency (log10)
C=C1C[C@]2(O)O[C@@]3(CC2=C(C)C)[C@@H](C)CC[C@@H]13 [Isocurcumenol]	-0.116
CC(C)[C@@H]1[C@H]2OC(=O)[C@@H]1[C@@H]1CC[C@@H]3CN(C)[C@H]2[C@@]31C [Dendrobine]	0.165
COc1cc2ccc(=O)oc2cc1O [Scopoletin]	-0.0239
OC[C@@H]1O[C@@H](OC[C@H]2O[C@@H](OC/C=C/c3ccccc3)[C@H](O)[C@@H](O)[C@@H]2O)[C@H](O)[C@H]1O [Rosarin]	0.0801
COc1cc([C@@H]2Oc3c(O)cc([C@H]4Oc5cc(O)cc(O)c5C(=O)[C@@H]4O)cc3[C@H]2CO)ccc1O [Silicristin]	-0.0735
C/C=C1\[C@H]2C=C(C)C[C@]1(N)c1ccc(=O)[nH]c1C2 [Huperzine-A]	0.0591
CC(C)[C@@H](C)/C=C/[C@@H](C)[C@H]1CC[C@H]2C3=CC=C4C[C@@H](O)CC[C@]4(C)[C@H]3CC[C@]12C [Ergosterol]	0.00511
OC[C@H]1O[C@H](OC[C@H]2O[C@H](O[C@]3(CO)O[C@H](CO)[C@@H](O)[C@@H]3O)[C@H](O)[C@@H](O)[C@@H]2O)[C@H](O)[C@@H](O)[C@H]1O [Raffinose]	-0.133
C[C@@H]1O[C@@H](O[C@H]2[C@H](Oc3c(-c4ccc(O)cc4)oc4cc(O)cc(O)c4c3=O)O[C@H](CO)[C@@H](O)[C@@H]2O)[C@H](O)[C@H](O)[C@H]1O [Kaempferol 3-O-Neohesperidoside]	0.0799
c1cc2c(cc1O[C@H]1OC[C@H]3[C@@H]1CO[C@@H]3c1ccc3c(c1)OCO3)OCO2 [Sesamolin]	0.101
